Results as given in PubChem BioAssay AID1159506 (National Center for Advancing Translational Sciences (NCATS), 2015).
Over roughly 59,000 sequences, the read-out has its median near -0.00055; the lowest 2% begin near -2. The sample as a whole holds a higher share of the lowest values than the screen did.

assay: Identification of proteins required for the processing of the EWS-FLI1 nascent transcript; conditions: TC32 Ewing sarcoma NR0B1-luc vs CMV-luc (EWS-FLI1 target promoter against control promoter), 48 h; screened at 20 nM (by protocol);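 note: robust z of luciferase light less the median z of siRNAs with the same seed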
Method in brief: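 Readout: OneGlo luminescence, 48 h post-transfection, TC32-NR0B1-luc vs TC32-CMV-luc in parallel. siRNA 20 nM final, RNAiMax lipid, 600 cells/well; z-score-MAD transformed, then seed-adjusted.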

Row | Sequence | seed-corrected z-score
1 | UCAUUGUUCAAGGUCAUUC against ABTB2 | 0.182
2 | UAGGUUGUGAAUGUGGUCG against FBXL8 | -3.1
3 | UGAGUACCCAUGGUUGGAG against KY | -1.24
4 | AUGUUGCCCACGUCCUUGG against RABIF | -3.06
5 | UAGUAUGAAAAUAGAAGUC against BTBD8 | 0.167
6 | UUUGCGAAACUCCAAGUCC against LMNB1 | -0.159
7 | UUGUAUUCAUCCUUGAAGC against CCDC89 | -2.42
8 | UCUAGGCUCAGGAAGUUCU against AP5S1 | -1.09
9 | AGGGUAUUUACCUUCUUGC against LOC729696 | -2.56
10 | UUACUAGUAAUGGACCCGC against YTHDF2 | 1.05
11 | AAGGUAGGCAAAAUUAUCC against GALNT16 | 1.35
12 | AUCGAUCUAGUUUAAUUCC against DGKE | -0.537
13 | UUCUUGAAAAGGCAACAGU against POC1A | 0.91
14 | UAUUCUUAUCUGUAAUCCC against LOC646736 | -0.205
15 | AUAUCUUCGAAAGUAAAUC against RPF2P1 | 1.14
16 | UUUCUUAUCUCUGUUGUUC against CRCP | 0.4
17 | AGCUGUAUCCAUUAGGGUG against NTSR2 | 0.216
18 | UAUGAGGUAAAGUGGGAAG against LCE2A | -2.17
19 | ACUGGAAUAAGACCGGCUG against EMCN | -0.0798

Row | Sequence | seed-corrected z-score
20 | UUAAAUUCUUGGAAGUAGA against SCNN1B | 0.779
21 | UUCUUUGAUAGACUUCACC against FTMT | 0.658
22 | UUACUGGGAAUAGCACUGC against ITGA5 | 0.318
23 | AUUGGAUCAGUGGAGCUCU against SPANXN4 | 0.397
24 | UACAGUAUCAGCUUCUACA against LOC643855 | 0.618
25 | UUUCGAGAAAUAAUACACC against RPA1 | -0.401
26 | UUCCUUAGAAACUGCAUAC against JMY | -0.827
27 | UCUGCUUUCUGUACCCGAC against GATA3-AS1 | -2.32
28 | UUACUUGUACCCGCUGUUC against RLTPR | -0.488
29 | UUCCAAGACAGAAAUGAGG against DNHD1 | 0.456
30 | AAUUUAAUAGUGUUUGUGC against PLPP4 | 0.11
31 | UAAGAAAAUAGGGAGGCCG against H1F0 | 0.96
32 | UUUGGGAUCAAAUCGGUGG against NAPSA | 0.0625
33 | AAUCUUCACAUCAUUCUGG against TMEM70 | -0.646
34 | AAGGUAACCAGCUCGAUGG against RPL7AP27 | -0.369
35 | UAUUGUAAGAGUACACGUC against IGSF5 | -0.00495
36 | UAUAGGCCUUCUACAUUGC against ROM1 | 1.12
37 | AUAAGAUACCUCUCUAUUC against NXPE1 | -3.1
